This excerpt belongs to a sample that is enriched for hits.
ST2 inh = inhibitors of human ST2 (IL1RL1) binding to IL-33, primary screen, biochemical, AlphaLISA. 2.3% of 78,000 active. AlphaLISA ST2-Fc/biotin-IL-33 interaction, 1 h. Interleukin-1 receptor-like 1 (Homo sapiens), Q01638. inhibition, % for hits at 17 µM; in the data active = inhibition above about 30%
Target sequence (Q01638 whole entry, looked up): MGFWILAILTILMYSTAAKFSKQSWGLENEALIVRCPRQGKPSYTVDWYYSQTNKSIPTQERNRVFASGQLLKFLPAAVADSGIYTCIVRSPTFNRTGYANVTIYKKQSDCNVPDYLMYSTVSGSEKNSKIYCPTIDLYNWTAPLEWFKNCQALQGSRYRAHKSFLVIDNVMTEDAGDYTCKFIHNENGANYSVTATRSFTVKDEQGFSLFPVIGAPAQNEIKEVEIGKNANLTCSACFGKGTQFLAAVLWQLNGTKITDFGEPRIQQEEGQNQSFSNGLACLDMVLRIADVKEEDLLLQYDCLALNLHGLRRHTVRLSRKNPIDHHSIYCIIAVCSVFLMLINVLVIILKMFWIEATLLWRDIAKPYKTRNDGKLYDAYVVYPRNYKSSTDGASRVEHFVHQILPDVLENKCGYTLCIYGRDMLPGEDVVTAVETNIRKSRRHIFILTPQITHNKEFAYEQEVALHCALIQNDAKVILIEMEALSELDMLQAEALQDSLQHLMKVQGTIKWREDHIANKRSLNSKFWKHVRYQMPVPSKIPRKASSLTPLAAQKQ
Hits are given with their value; . = inactive; ! = a repeat was not active.

SMILES	ST2 inh
COc1cc2c(cc1O)C[C@H]1c3c(cc(OC)c(OC)c3-2)CC[N+]1(C)[O-] (stereo partly specified)	.
Cc1c(CN2CCC3(CC2)C(=O)NCCN3C)[nH]c2c(C)cccc12	30%
COc1ccc(-c2cc(=O)c3cc(F)ccc3o2)cc1OC	.
O=C(CSc1nc2c([nH]c3ccccc32)c(=O)n1-c1ccc(F)cc1)N1CCOCC1	.
COC(=O)C1=C(NC(=O)c2ccc(Cl)cc2)CCS1	.
COc1ccc(C(O)=C2C(=O)C(=O)N(CCN(C)C)C2c2cccnc2)cc1OC (stereo unspecified)	.
Cc1oc2c(C)c(O)ccc2c(=O)c1-c1ccccc1	.
Clc1ccc(OCCCCN2CCCC2)cc1	.
COc1ccc(C2C(C(=O)Nc3ccccn3)=C(C)NC3=C2C(=O)CCC3)c(OC)c1 (stereo unspecified)	.
CCN1CCN(Cc2ccc(-c3ccccc3)cc2)CC1	.
Nc1nc2ccccc2nc1N	.
CC1CCN(S(=O)(=O)c2ccc(NC(=O)C(F)(F)F)cc2)CC1	.
CCCC12CN3CC(C)(CN(C1)C3c1cccc([N+](=O)[O-])c1)C2=O (stereo unspecified)	.
Cc1ccc2c(c1)CN(Cc1ccc(C)s1)CC(C)O2 (stereo unspecified)	.
Cc1cccn2c(=O)c(C=NCc3ccco3)c(Nc3ccc(Cl)cc3)nc12	34%
COc1cc(/C=C2\C(=O)N(c3ccc(Cl)c(C(=O)O)c3)N=C2C)cc([N+](=O)[O-])c1O	80%
CC[C@H]1CN(C(C)=O)CC[C@H]1CC(=O)Nc1nccs1	.
Cc1nn(-c2cccc(Cl)c2)c2c1C(c1cccc([N+](=O)[O-])c1)C(C#N)=C(N)O2 (stereo unspecified)	45.0%
Cn1c(=N)n(CCOc2ccc(F)cc2)c2ccccc21	.
O=[N+]([O-])c1cccc(Cl)c1N1CCN(c2ccc([N+](=O)[O-])c3cccnc23)CC1	.
CCC(C)NC(=O)c1ccc(NC(=O)Cn2c(=O)oc3ccccc32)cc1 (stereo unspecified)	.
CCCCc1ncc(-c2nccn2CCc2ccccn2)[nH]1	.
COc1ccc(C(=O)C2CCCN(Cc3ccnc(C(C)C)n3)C2)cc1F (stereo unspecified)	.
Cc1ccc(C(=O)Nc2nc3ccc4sc(C)nc4c3s2)cc1	42.0%
CCOc1ccccc1NC(=O)CC(=O)N(C)Cc1snnc1C	.
SMILES	ST2 inh
CCOC(=O)C1=C(C)Nc2nc(SCc3ccccc3F)nn2C1c1ccc(F)cc1 (stereo unspecified)	.
COc1ccc(NC2=CC(=NS(=O)(=O)c3cc(C)ccc3C)c3ccccc3C2=O)cc1	95.0%
CC(=O)Cn1c(Br)nc2c1c(=O)[nH]c(=O)n2C	.
Cc1[nH]c(=O)[nH]c(=O)c1S(=O)(=O)N1CCN(c2ccc(F)cc2)CC1	.
CN1CCN(c2nc(-c3cccs3)cc(C(F)(F)F)n2)CC1	.
CCC(C)OC(=O)C1=C(C)NC2=C(C(=O)C(C(=O)OC)C(C)C2)C1c1ccc(OC)cc1 (stereo unspecified)	.
O=C(NC[C@H]1O[C@@H](CO)[C@@H](O)[C@H]1N1CCN(c2cccc(C(F)(F)F)c2)CC1)c1ccc(F)c(Cl)c1	.
Cc1cccc(NS(=O)(=O)c2ccc(F)cc2)c1	.
CCC(C)n1nccc1NC(=O)COc1ccccc1OC (stereo unspecified)	.
Cc1cc(N2C(=O)C3CC=CC(C)C3C2=O)ccc1Br (stereo unspecified)	.
Cc1cccc(NC(=O)/C(C#N)=C/c2cc(C)n(-c3ccc(F)cc3)c2C)c1	.
COc1ccc(S(=O)(=O)N=C2C=C(Nc3ccc(C)cc3)C(=O)c3ccccc32)cc1	92.0%
COc1ccc(CC(=O)N2CCC3(CC2)CC3C(=O)NCCCc2ccccc2)cc1OC (stereo unspecified)	.
COc1ccc(CNC(=O)c2cc3cc4ccc(OC)cc4nc3s2)c(OC)c1	.
COc1cc(C(=O)Nc2ccc3c(c2)OCO3)cc(OC)c1OC	.
CCc1ccc(C2CC(c3ccc(C(C)C)cc3)n3nc(N)nc3N2)cc1 (stereo unspecified)	.
Cn1c(=O)cc2c3c(c(N4CCCCC4)ccc31)C(=O)c1ccccc1-2	44%
O=C(Nc1nc2ccc(Br)cc2s1)c1ccc(F)cc1	.
O=C(CN1C(=O)/C(=C\c2cccc(Cl)c2)Sc2ccccc21)N1CCCCC1	33%
CN(Cc1nc2ccc(F)cc2[nH]1)Cc1nc(-c2cccs2)no1	.
CCN1CCN(CCCNC(=O)c2cccn2-c2nnc(N3CCCCC3)s2)CC1	.
CCc1ccc(S(=O)(=O)N2CCCN(S(=O)(=O)c3ccc(CC)cc3)CC2)cc1	.
CCc1ccc(C(=O)c2c[nH]c3ccc(F)cc3c2=O)cc1	42.0%
O=C(CC1(c2cccc(F)c2)CC(=O)N(Cc2cccnc2)C1=O)N1CCN(C2CCCC2)C(=O)C1 (stereo unspecified)	.
O=C(NCCCN1CCOCC1)N1c2ccccc2Sc2ccccc21	.
SMILES	ST2 inh
CCC1Oc2ccccc2N(CC(=O)NCCCN2CCOCC2)C1=O (stereo unspecified)	.
COc1ccc(N2CCN(c3ccc([N+](=O)[O-])c4cccnc34)CC2)c([N+](=O)[O-])c1	55.0%
Cc1ccc(C(C)Cc2[nH]cnc2-c2ccccc2)o1 (stereo unspecified)	.
O=C(Cn1cnc2c(cnn2-c2ccccc2)c1=O)N1CCCCC1	.
Nc1c(S(=O)(=O)O)cc(Nc2ccc(Nc3nc(Cl)nc(Nc4ccc(S(=O)(=O)O)cc4)n3)c(S(=O)(=O)O)c2)c2c1C(=O)c1ccccc1C2=O	81%
COc1cccc(/C=C2\N=C(SC)SC2=O)c1OCc1ccccc1	40%
O=[N+]([O-])c1cc(C(F)(F)F)ccc1N1CCN(c2ccc([N+](=O)[O-])c3cccnc23)CC1	45.0%
CN1CCCN(Cc2cccc(F)c2)CC1	.
Cn1c(=O)c2c(nc(N3CCCCC3)n2CCSc2nc3ccccc3o2)n(C)c1=O	36%!
CCn1cnc2cc(NCc3ccccc3OC)ccc21	.
COc1ccc(NC2SC(=O)N(c3ccc(C)cc3)C2=O)cc1 (stereo unspecified)	.
Cn1c(=O)[nH]c(=O)c2c1nc(NCCO)n2Cc1ccc(Cl)cc1	.
Cn1c2c(c3cc(F)ccc31)CCCC2=O	.
COc1ccc(NC2(C(=O)N3[C@@H]4CC[C@H]3CNC(=O)C4)CCCC2)cc1	.
O=[N+]([O-])c1ccc(N2CCN(CCc3ccccc3)CC2)cc1	.
CCCCc1ncc(CN2CCC3(CC2)C(=O)NCCN3C)[nH]1	.
CC1=C(C(=O)Nc2cccc(C)n2)C(c2ccc3c(c2)OCO3)C2=C(CC(C)(C)CC2=O)N1 (stereo unspecified)	.
N#C/C(=C\c1cccs1)c1nc(-c2ccc(Cl)cc2)cs1	46%
NC(=O)c1ccccc1NC(=O)c1cccc(I)c1	.
Cc1cc(C=O)c(C)n1-c1ccc(C(=O)O)c(Cl)c1	.
O=C(Nc1ccc(S(=O)(=O)N2CCN(c3ccccc3)CC2)cc1)c1ccccc1Cl	.
COc1ccccc1/C=C1N=C(/C=C/c2ccccc2OC)OC\1=O	37.0%
COCC(=O)Nc1ncc(S(=O)(=O)c2ccc([N+](=O)[O-])cc2)s1	38%
O=C1C2[C@H](C(=O)N1c1cccc(Br)c1)C1c3ccccc3C2(C(=O)O)c2ccccc21 (stereo partly specified)	.
Cc1cccc(Nc2c3c4c(cccc4n(C)c2=O)C(=O)c2ccccc2-3)c1	.
CC(=O)c1ccc(NC(=O)/C(=C\c2ccccc2)NC(=O)c2ccc(Br)o2)cc1	.
C=CCn1c(C)csc1=Nc1ccc(S(=O)(=O)Nc2nc(C)cc(C)n2)cc1	.
COc1cc(CN2CCN(c3ccc([N+](=O)[O-])cc3)CC2)ccc1O	.
O=C(/C=C/c1ccccc1)Nc1cc2ccccc2oc1=O	.
CCN1C(=O)N(CCN(C)C)C(=O)C12CCN(Cc1ccc(SC)cc1)CC2	51.0%

Screening results from PubChem BioAssay.
